# Measurements as given in ChEMBL document CHEMBL1961873, “Compounds: GSK PKIS; Assays: Nanosyn kinase panel” (2012).
# Biological target: Casein kinase I isoform gamma-3 (Homo sapiens) (UniProt Q9Y6M4)
# Conditions: at 1 µM
# 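Note: mean inhibition of CK1-g3, GSK PKIS screen.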
# Sequence of Casein kinase I isoform gamma-3 (Homo sapiens) (Q9Y6M4 whole entry, looked up, canonical isoform): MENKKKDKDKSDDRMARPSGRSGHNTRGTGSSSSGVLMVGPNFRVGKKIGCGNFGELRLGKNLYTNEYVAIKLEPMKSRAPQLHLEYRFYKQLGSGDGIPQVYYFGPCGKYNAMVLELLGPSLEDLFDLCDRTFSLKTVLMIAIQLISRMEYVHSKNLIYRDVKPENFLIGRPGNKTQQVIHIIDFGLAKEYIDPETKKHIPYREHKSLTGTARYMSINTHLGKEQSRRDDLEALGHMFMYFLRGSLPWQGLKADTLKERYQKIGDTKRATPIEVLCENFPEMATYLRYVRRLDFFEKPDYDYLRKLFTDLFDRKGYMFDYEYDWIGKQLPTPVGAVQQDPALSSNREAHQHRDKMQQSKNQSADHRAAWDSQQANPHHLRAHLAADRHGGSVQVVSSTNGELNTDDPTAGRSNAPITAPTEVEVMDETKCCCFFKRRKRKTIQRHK
row,Compound,inhibition [%]
1,COc1cc(/C=N/Nc2ncnc3[nH]ncc23)ccc1O,20
2,COc1cc(Nc2nccc(Nc3ccc4c(C)n[nH]c4c3)n2)cc(OC)c1OC,-0.68
3,COc1cc2c(cc1Nc1nc(Nc3ccsc3C(N)=O)c3cc[nH]c3n1)N(C(=O)CN(C)C)CCC2(C)C,24.3
4,CCn1c(-c2nonc2N)nc2c(C#CC(C)(C)O)nc(OC[C@H](N)c3ccccc3)cc21,4.23
5,COC(=O)Nc1nc2ccc(S(=O)(=O)c3ccc(NC(=O)Nc4cc(C(F)(F)F)ccc4F)cc3)cc2[nH]1,2.25
6,N#Cc1c(NC(=O)c2ccc(F)cc2)sc2c1CCCC2,-1.32
7,CCn1c(-c2nonc2N)nc2c(C#CC(C)(C)O)ncc(OC3CCNCC3)c21,3.15
8,CCn1c(-c2nonc2N)nc2cnc(Oc3cccc(NC(=O)c4ccc(N(C)C)cc4)c3)cc21,0.52
9,Fc1cccc(COc2ccc(Nc3ncnc4sc(-c5ccco5)cc34)cc2Cl)c1,3.97
10,O=S(=O)(CCNCc1ccc(-c2ccc3ncnc(Nc4ccc(OCc5cccc(F)c5)c(Cl)c4)c3c2)o1)c1ccccc1,5.14
11,COc1cccc(-n2ncc3c(N/N=C/c4ccc(F)cc4)ncnc32)c1,3.4
12,NC(=O)c1sc(-n2cnc3ccc(C(F)(F)F)cc32)cc1OCc1ccccc1Br,2.37
13,NS(=O)(=O)c1ccc(N/N=C2\C(=O)Nc3ccc4ncccc4c32)cc1,12.7
14,c1ccc(-c2nc3n(c2-c2ccc4c(c2)OCO4)CCC3)nc1,4.18
15,CCNC(=O)O[C@H]1CN[C@H](C#Cc2cc3ncnc(Nc4ccc(OCc5cccc(F)c5)c(Cl)c4)c3s2)C1,0.57
